Source: PubChem
Only a selection was taken, and hits are over-represented in it overall.
BL2 CD40 inh: CD40 pathway inhibition in BL2 cells; BL2 NF-kB luciferase reporter, CD40L-induced, 4 h; inhibition, % at 10 µM; 83,000 compounds, 0.94% hits;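 active = mean inhibition of at least 50% with a set share of replicates also reaching that level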;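 note: 0% = neutral control wells and 100% = IKK inhibitor VII at 50 µM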
An asterisk follows results filed as active; ! = not confirmed by another sample; [ ] = another dose, or the depositor's remark.

SMILES	BL2 CD40 inh
COc1ccc(/C=N/NC(=O)CCn2cnc3ccccc32)cc1	-7
COc1ccc(S(=O)(=O)N(C)C[C@H]2OCc3ccccc3-c3c(n(C)c4ccccc34)C(=O)N([C@H](C)CO)C[C@@H]2C)cc1	14
CC1(C(=O)Nc2ccccc2Br)CCN1C(=O)Cc1ccc(Cl)cc1Cl (stereo not drawn)	1
O=C(CN1CCCCCC1)N1c2ccccc2C=Cc2ccccc21	25
c1ccc(-c2nnc3n2N=C(c2ccc4c(c2)OCO4)CS3)nc1	6
C[C@@H]1CN([C@H](C)CO)C(=O)c2c(c3ccccc3n2C)-c2ccccc2CO[C@@H]1CN(C)S(C)(=O)=O	-8
COc1ccc(S(=O)(=O)Nc2ccc3c(c2)C(=O)N([C@@H](C)CO)C[C@H](C)[C@H](CN(C)Cc2ccncc2)OCCCC[C@H](C)O3)cc1	3
COCC#Cc1ccc([C@@H]2[C@H](CO)N3C(=O)CN(C(=O)C4CCCCC4)C[C@@H]23)cc1	-24[25 µM]
CN1C[C@H]2[C@@H](c3ccccc31)[C@H](CO)N2C(=O)CN1CCOCC1	0[25 µM]
CC(=O)Nc1ccc2c(c1)CC(=O)N(C)C[C@H](C)[C@H](CN(C)C)O2	5
COCC(=O)N1C[C@@H]2[C@H](c3ccccc31)[C@H](CO)N2C(=O)C1CCCCC1	9
C[C@@H]1CN([C@@H](C)CO)C(=O)c2cc(NC(=O)Nc3ccc(C(F)(F)F)cc3)ccc2O[C@@H](C)CCCCO[C@@H]1CN(C)CC1CCCCC1	12[25 µM]
COc1cccc(NC(=O)N2CC(=O)N3[C@H](C2)[C@H](c2ccc(C#CCC4CCCC4)cc2)[C@@H]3CO)c1	13[25 µM]
O=C(CCN1CCCCC1)N[C@H]1CC[C@@H](CC(=O)N2CCC(Cc3ccccc3)CC2)O[C@H]1CO	-4[25 µM]
CCCC(=O)N1CCC2(CC1)CN(C(=O)C1CCC1)[C@@H](CO)c1[nH]c3cc(OC)ccc3c12	-7[25 µM]
CNC[C@@H]1Oc2ccccc2CC(=O)N(C)C[C@H]1C	-5
CCC(=O)N1[C@H](CO)[C@@H](c2ccc(-c3ccccc3)cc2)[C@H]1CNC(=O)COC	6
NC(c1csc(NC(=O)Nc2cccc(Cl)c2)n1)c1ccccc1Cl (stereo not drawn)	59*
C/C=C/c1ccc(C2[C@H]3CNC[C@@H]2N3S(=O)(=O)c2ccc(C)cc2)cc1 (stereo partly drawn)	-2
C[C@H](CO)N1C[C@H](C)[C@H](CN(C)S(=O)(=O)c2ccccc2)OCCCC[C@H](C)Oc2ccc(NS(=O)(=O)c3ccc(Cl)cc3)cc2C1=O	14
COc1ccc(C(=O)C23CC4CC(C2)CC(C(=O)c2ccc(OC)cc2)(C4)C3)cc1	9
Cc1cc(C(=O)COc2cccnc2[N+](=O)[O-])c(C)n1Cc1ccco1	-20
N#C[C@@H]1[C@@H](c2ccc(C#Cc3cccc(F)c3)cc2)[C@@H](CO)N1C(=O)C1CCCC1	-47
COc1cccc(NC(=O)N2[C@@H]3CNC[C@H]2C3c2ccc(/C=C/c3ccccc3)cc2)c1 (stereo partly drawn)	60*!
COc1ccc(S(=O)(=O)N(C)C[C@H]2OCc3cn(nn3)CCCC(=O)N([C@@H](C)CO)C[C@H]2C)cc1	-2[25 µM]
SMILES	BL2 CD40 inh
Clc1ccc(C[n+]2cc(-c3ccccc3)n3c2CCCCC3)c(Cl)c1	65*
CNC[C@@H]1Oc2ccc(NC(=O)NC(C)C)cc2CC(=O)N(C)C[C@H]1C	-5
Cc1cc(NCCN2CCOCC2)n2c(nc3ccccc32)c1C#N	3
CO[C@@H]1CN(C)C(=O)c2cc(NC(C)=O)ccc2OC[C@@H](C)N(Cc2ccncc2)C[C@H]1C	-6[25 µM]
C[C@H]1CN([C@@H](C)CO)C(=O)CCCn2cc(nn2)CO[C@H]1CN(C)C(=O)Nc1cccc(Oc2ccccn2)c1	2[25 µM]
Cc1ccc(S(=O)(=O)CC(=O)N2CCN(c3ccc([N+](=O)[O-])cc3)CC2)cc1	22
COc1ccc(S(=O)(=O)Nc2ccc3c(c2)C(=O)N([C@H](C)CO)C[C@@H](C)[C@H](CN(C)Cc2ccc(C(F)(F)F)cc2)OCCCC[C@@H](C)O3)cc1	50*[25 µM]
CN(CC(=O)Nc1ccccc1Cl)C(=O)COC(=O)c1ccc(S(=O)(=O)C(F)F)cc1	7
CCc1ccc2oc(-c3ccc(OC)cc3)cc(=Nc3c(C)n(C)n(-c4ccccc4)c3=O)c2c1	50*
Cc1cnc(NC(=O)c2cc3ccccc3o2)s1	56*
O=C(Cc1ccccc1)N1C[C@@H]2[C@H](c3ccccc31)[C@H](CO)N2C(=O)C1CCCC1	0
CC1CN(Cc2ccccc2)C(=O)N(c2ccccc2)C1=O (stereo not drawn)	-3
C[C@@H]1CCCCO[C@H](CN(C)C(=O)C2CCCCC2)[C@H](C)CN([C@@H](C)CO)C(=O)c2cc(NS(=O)(=O)c3ccccc3)ccc2O1	22[25 µM]
C[C@@H](NC(=O)C[C@H]1CC[C@H]2[C@@H](COc3ccc(NS(=O)(=O)c4ccc(Cl)cc4)cc3C(=O)N2C)O1)c1ccccc1	31[25 µM]
CCOC(=O)NCC(Cc1ccc(OCCc2nc(-c3ccccc3)oc2C)cc1)N/C(C)=C/C(=O)c1ccc(C(F)(F)F)cc1 (stereo not drawn)	25[25 µM]
CCC(=O)O[C@]1(C(=O)CCl)[C@@H](C)C[C@H]2[C@@H]3CCC4=CC(=O)C=C[C@]4(C)[C@@]3(F)[C@@H](O)C[C@@]21C	45*
Cc1sc2nc(-c3ccco3)oc(=O)c2c1C	-31
O=C(Nc1nnc(C2CCCCC2)s1)C1CC(=O)N(c2ccccc2)C1 (stereo not drawn)	13
CC(C)NC(=O)N(C)C[C@@H]1Oc2c(NS(C)(=O)=O)cccc2C(=O)N(C)C[C@H]1C	17
O=C(COC(=O)c1ccccc1[N+](=O)[O-])c1ccc2c(c1)OCO2	88*
C[C@H](NC(=O)C[C@@H]1CC[C@H]2[C@@H](COC[C@H](O)CN2C(=O)Nc2cccc(Cl)c2)O1)c1ccccc1	4[25 µM]
C[n+]1c(-c2ccccc2)cc2c(=Cc3ccc([N+](=O)[O-])cc3)c3ccccc3n21	110*
CC(C)CC#Cc1ccc([C@@H]2[C@H]3CN(C(=O)c4ccccn4)CC(=O)N3[C@H]2CO)cc1	-7[25 µM]
CNS(=O)(=O)c1ccc(C)cc1	6
